Screening data deposited in PubChem BioAssay by several laboratories.
aSyn UTR inh – MLPCN primary screen, SNCA 5' untranslated region | alpha-synuclein 5'UTR reporter, inhibitor activity | inhibition, % (tested at 7.5 µM) | hit rate 0.82% among 300,000 | AID 1813, 2009; in the data active means inhibition above about 60%; inconclusive means no clear call, values can overlap the other calls;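 further: H4 neuroglioblastoma cells stably carrying SNCA 5'UTR luciferase fusion; 0% = DMSO wells and 100% = positive control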
CSC inhib – cancer stem cell viability inhibitors, primary screen, luminescence | cancer stem cell-like cells viability | inhibition, % at 7.5 µM | hit rate 1.1% among 300,000 | AID 2717, 2010; in the data active means inhibition above about 75%; inconclusive means no clear call, values can overlap the other calls; tested in HMLE shEcad cells
A1 inh – caspase 3/7 activation in MEF A1-2A-BIM cells, primary screen, A1 inhibitor project, cell-based, luminescence, HTS. caspase activation, % (no concentration beside the values). hit rate 0.066% among 330,000. Caspase-Glo 3/7 luminescence, 3 h; percent of clofoctol response, vehicle zero. AID 2462, 2010;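 active means over half of replicate activation scores above 10%, or exactly half above 10 with the replicate mean above 10; inconclusive means replicate mean below 10 yet half the replicates above 10; inactive means over half of replicates below 10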
Mdm2-MdmX inh – inhibitors of human Mdm2-MdmX association, primary screen, cell-based, luminescence, split luciferase, SaOS-2, uHTS | Protein Mdm4 (Homo sapiens) + E3 ubiquitin-protein ligase Mdm2 (Homo sapiens), … | SaOS-2 split-luciferase Mdm2/MdmX complementation | inhibition, % at 8 µM | hit rate 3% among 330,000 | AID 485346, 2010;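 active means inhibition of at least 50% at 8 µM in the primary screen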
Beta apoptosis – inhibitors of cytokine-induced beta cell apoptosis, primary screen, luminescence | hit rate 0.8% among 300,000 | protection from apoptosis, % (concentration not given with the values) | AID 435005, 2010 | INS-1E cytokine-induced death, ATP luminescence, 48 h; percent of positive-control rescue, neutral wells zero;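 active means Every replicate reaches about 75%, or at least half do and their mean reaches it too, limit read from the data; inconclusive means At least half of replicates reach the limit but their mean does not; inactive means Under half of replicates reach the limit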;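 further: 0% = cytokine-treated negative control wells and 100% = positive control rescue; higher means more ATP so stronger rescue from cytokine killing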
Mdm2 MdmX conf – Mdm2-MdmX complex disruptors, retested hits, confirmation, luminescence, single concentration | shares compounds with Mdm2-MdmX inh | Mdm2-MdmX binding, luminescent assay | inhibition, % at 8 µM | hit rate 55% among 10,000 | AID 489028, 2010; in the data active means inhibition above about 40%
FLuc counter – full-length luciferase signal inhibition, confirmation, counter-screen for Mdm2/MdmX interaction inhibitor project, cell-based, single concentration, SaOS-2; hit rate 77% among 6,200; inhibition, % at 8 µM; shares compounds with Mdm2-MdmX inh; SaOS-2 full-length luciferase counterscreen, luminescence; AID 504607, 2011;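 active means mean inhibition at 8 µM reaching about 37%, which flags the compound as non-specific, limit read from the data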;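 further: p53-null SaOS-2 cells with luciferase driven by a doxycycline-inducible promoter; compound on cells about two nights before reading with doxycycline added after day one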
Active calls of the source: *. The list is not random: actives were taken first. Their share in the collection is about 4.1%.

`COc1ccc(CNS(=O)(=O)CCNC(=O)c2ccc(OC)cc2)cc1` gave aSyn UTR inh 2, A1 inh 0, Mdm2-MdmX inh -29 and Beta apoptosis -6.
For COc1ccc(C2=Nn3c(nnc3-c3ccncc3)SC2)cc1 the results were aSyn UTR inh 8, CSC inhib 2, A1 inh 0, Mdm2-MdmX inh 52*, Beta apoptosis -2, Mdm2 MdmX conf 55* and FLuc counter 22.
For CCC/C(=C1/c2ccccc2C(=O)N1c1ccccc1)c1ccc2[nH]ccc2c1 the results were CSC inhib 135*, A1 inh 0, Mdm2-MdmX inh 59*, Beta apoptosis 19, Mdm2 MdmX conf 52* and FLuc counter 45*.
`Cc1cc(Br)c(OCc2ccc(C(=O)N/N=C3\CC4CC=CC34)cc2)c(Br)c1` (stereo not given) gave aSyn UTR inh 6, CSC inhib 15, A1 inh 1, Mdm2-MdmX inh 26 and Beta apoptosis -12.
CCCSCCCNC(=O)c1ccc(C)c(NC(=O)C2=C(C)OCCS2)c1 was read as aSyn UTR inh 7, A1 inh 0 and Mdm2-MdmX inh 9.
`COc1ccc(-c2csc(N(CC3CCCO3)C(=O)c3cccs3)n2)cc1` (stereo not given) gave aSyn UTR inh -14, CSC inhib 0, A1 inh -2, Mdm2-MdmX inh 21 and Beta apoptosis 1.
O=C(Nc1ccc(Nc2ccccc2)cc1)c1ccco1 was read as aSyn UTR inh -150, CSC inhib 9, A1 inh -1, Mdm2-MdmX inh -75 and Beta apoptosis 5.
Screening COc1ccccc1N1CCN(c2ccc3cc(S(=O)(=O)N4CCCCC4)ccc3n2)CC1 returned aSyn UTR inh -7, A1 inh -1, Mdm2-MdmX inh 51*, Beta apoptosis 29 and Mdm2 MdmX conf 6.
Screening CCn1c(=O)c([N+](=O)[O-])c(N2CCSCC2)c2ccccc21 returned aSyn UTR inh 36, CSC inhib 11, A1 inh 0, Mdm2-MdmX inh 36 and Beta apoptosis -4.
`CC(=O)c1cccc(NC(=O)Nc2ccc(C(=O)N3CCCC3)cc2)c1` gave aSyn UTR inh -37, CSC inhib -2, A1 inh 0, Mdm2-MdmX inh 52*, Beta apoptosis 8 and Mdm2 MdmX conf 37.
For O=C(CN1C(=O)c2ccccc2S1(=O)=O)Nc1ccccc1 the results were aSyn UTR inh 24, CSC inhib -9, A1 inh 0, Mdm2-MdmX inh 32 and Beta apoptosis -5.
For Cc1ccc2nc(NC(=O)c3cc(-c4ccco4)nc4ccccc34)sc2c1 the results were aSyn UTR inh 9, CSC inhib 27, A1 inh -3, Mdm2-MdmX inh 61*, Beta apoptosis 1 and Mdm2 MdmX conf 31.
Screening CCCCCCN(C(=O)CCCCCN1C(=O)NC(c2ccc(C3CCCCC3)cc2)C(C(=O)OCc2ccccc2)=C1C)C(C(=O)NCCCC)c1ccc(OCC(=O)OC)c(C(=O)OC)c1 (stereo not given) returned aSyn UTR inh 2.
For COc1ccc(C2CC(=O)N(C)c3ccccc3S2)cc1OC (stereo not given) the results were aSyn UTR inh -87, CSC inhib -1, A1 inh 1, Mdm2-MdmX inh 53*, Beta apoptosis -4 and Mdm2 MdmX conf 34.
`Nc1nonc1-n1nnc(C(=O)N/N=C/c2cc(Br)cs2)c1-c1ccccc1` gave aSyn UTR inh -13, A1 inh 1, Mdm2-MdmX inh 18 and Beta apoptosis -1.
`C=C1[C@@H](O)[C@@H]2O[C@]3(CC[C@H](/C=C/[C@@H](C)[C@@H]4CC(C)=CC5(O[C@H](C[C@@](C)(O)C(=O)OC)CC[C@H]5O)O4)O3)CC[C@H]2O[C@@H]1[C@@H](O)C[C@H](C)[C@H]1OC2(CCCCO2)CC[C@H]1C` (stereo not given in full) gave CSC inhib 77*, A1 inh -2, Mdm2-MdmX inh 100*, Beta apoptosis 108*, Mdm2 MdmX conf 100* and FLuc counter 1.
